Values joined by “and” are separate entries in the source; they are usually repeats but may differ in a detail not shown here. Equal values may be shown once. Among all 5,500 compounds or so, about 2,000 (36%) were called active. About 18% were inconclusive and are not listed. No stated cut-off is given here; in the data, active means normalized growth mostly below about 0.91 (no sharp cut-off); inconclusive means no clear call, values can overlap the other calls; inactive means mostly above about 0.92. The list shows a part of the results.
Assay: chemical genetic growth profiling, strain panel (AID 1159580);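 further: tested at 20 µM; growth read once vehicle control cultures reached saturation at 30 °C; 1 = growth at the plate median or of vehicle wells; lower values mean less growth of the strain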
Details: S. cerevisiae deletion strains, growth OD

Measured: normalized growth

Cc1cc(O)c2c(c1O)C(=O)c1c(O)cc(C)c(O)c1C2=O
inactive: locus YAL013W, strain DEP1, active compounds read low 0.982 | locus YAL021C, strain ccr4, active compounds read low 0.948 | locus YAL026C, strain drs2, active compounds read low 0.969 | locus YAL030W, strain snc1, active compounds read low 0.951 | locus YBL061C, strain skt5, active compounds read low 0.968 | locus YBR009C, strain hhf1, active compounds read low 0.97 | locus YBR021W, strain FUR4, active compounds read low 1.12 | locus YBR023C, strain chs3, active compounds read low 0.983 | locus YBR171W, strain sec66, active compounds read low 0.948 | locus YBR229C, strain ROT2, active compounds read low 0.969 | locus YBR231C, strain swc5, active compounds read low 0.974 | locus YBR279W, strain paf1, active compounds read low 0.989 | locus YCL011C, strain gbp2, active compounds read low 0.939 | locus YCL016C, strain dcc1, active compounds read low 0.978 | locus YCL029C, strain bik1, active compounds read low 0.988 | locus YCL061C, strain MRC1, active compounds read low 0.978 | locus YCL069W, strain vba3, active compounds read low 0.966 | locus YCR088W, strain abp1, active compounds read low 0.98 | locus YDL005C, strain med2, active compounds read low 0.971 | locus YDL035C, strain GPR1, active compounds read low 0.975 | locus YDL040C, strain nat1, active compounds read low 0.991 | locus YDL074C, strain BRE1, active compounds read low 1 | locus YDL101C, strain DUN1, active compounds read low 0.947 | locus YDL134C, strain PPH21, active compounds read low 0.967 | locus YDL185W, strain tfp1, active compounds read low 0.979 | locus YDL192W, strain arf1, active compounds read low 0.987 | locus YDR001C, strain nth1, active compounds read low 0.952 | locus YDR069C, strain doa4, active compounds read low 0.942 | locus YDR101C, strain arx1, active compounds read low 0.993 | locus YDR137W, strain rgp1, active compounds read low 0.877 | locus YDR150W, strain NUM1, active compounds read low 0.989 | locus YDR159W, strain sac3, active compounds read low 0.973 | locus YDR162C, strain NBP2, active compounds read low 0.921 | locus YDR195W, strain ref2 1.04 | locus YDR297W, strain sur2, active compounds read low 0.973 | locus YDR318W, strain mcm21, active compounds read low 0.985 | locus YDR334W, strain swr1, active compounds read low 0.921 | locus YDR335W, strain msn5, active compounds read low 0.961 | locus YDR388W, active compounds read low 0.986 | locus YDR392W, strain spt3, active compounds read low 0.858 | locus YDR502C, strain sam2, active compounds read low 1 | locus YEL003W, strain gim4, active compounds read low 0.956 | locus YEL037C, strain rad23, active compounds read low 0.972 | locus YEL061C, strain CIN8 (second series), active compounds read low 0.97 | locus YEL061C, strain CIN8, active compounds read low 0.97 | locus YER015W, strain faa2, active compounds read low 0.95 | locus YER016W, strain bim1, active compounds read low 0.979 | locus YER110C, active compounds read low 0.992 | locus YER111C, strain swi4, active compounds read low 0.963 | locus YER155C, strain BEM2 (second series), active compounds read low 0.946 | locus YER155C, strain BEM2, active compounds read low 0.996 | locus YER167W, strain BCK2, active compounds read low 1.01 | locus YFR010W, strain ubp6, active compounds read low 0.942 | locus YGL078C, strain dbp3, active compounds read low 0.993 | locus YGL086W, strain mad1, active compounds read low 0.981 | locus YGL167C, strain pmr1, active compounds read low 0.977 | locus YGL173C, strain kem1, active compounds read low 0.946 | locus YGL227W, strain vid30, active compounds read low 0.983 | locus YGL240W, strain doc1, active compounds read low 0.962 | locus YGL248W, strain PDE1, active compounds read low 0.945 | locus YGL253W, strain hxk2, active compounds read low 0.985 | locus YGR078C, strain PAC10, active compounds read low 0.983 | locus YGR135W, strain pre9, active compounds read low 0.988 | locus YGR229C, strain SMI1, active compounds read low 0.992 | locus YGR252W, strain gcn5, active compounds read low 1.16 | locus YHR013C, strain ard1, active compounds read low 0.957 | locus YHR027C, strain rpn1, active compounds read low 0.951 | locus YHR030C, strain SLT2, active compounds read low 0.964 and 0.996 | locus YHR079C, strain IRE1 (second series), active compounds read low 0.985 | locus YHR079C, strain IRE1, active compounds read low 1 | locus YHR094C, strain hxt1, active compounds read low 0.995 | locus YHR129C, strain ARP1, active compounds read low 0.963 | locus YHR142W, strain chs7, active compounds read low 0.964 | locus YHR200W, strain rpn10, active compounds read low 0.994 | locus YIL066C, strain RNR3, active compounds read low 0.939 | locus YIL073C, strain SPO22, active compounds read low 1.3 | locus YIL125W, strain kgd1, active compounds read low 1 | locus YIR030C, strain dcg1, active compounds read low 0.997 | locus YJL092W, strain hpr5, active compounds read low 0.965 | locus YJL095W, strain BCK1 (second series), active compounds read low 0.974 | locus YJL095W, strain BCK1, active compounds read low 0.893 and 0.997 | locus YJL115W, strain asf1, active compounds read low 0.938 | locus YJL129C, strain trk1, active compounds read low 0.891 | locus YJL134W, strain LCB3, active compounds read low 0.977 | locus YJL154C, strain vps35, active compounds read low 0.971 | locus YJL164C, strain tpk1, active compounds read low 0.971 | locus YJL166W, strain qcr8, active compounds read low 0.978 | locus YJL168C, strain set2, active compounds read low 0.969 | locus YJL187C, strain SWE1 (second series), active compounds read low 0.903 | locus YJL187C, strain SWE1, active compounds read low 0.968 | locus YJR043C, strain POL32, active compounds read low 1.02 | locus YJR066W, strain TOR1, active compounds read low 0.926
